Measured values: ChEMBL document CHEMBL4296182, “CO-ADD screening of NIH NCI Diversity Set V”
For part of these data: Entries with a potency or affinity are not part of this list.

How the values were obtained:
Staphylococcus aureus = experiment: Antibacterial activity against Staphylococcus aureus MRSA ATCC 43300 (CO-ADD:GP_020); MIC in CAMBH media using NBS plates, by Resazurin F(560/590); assay type: functional; details: Concentration 20 uM, ASSAY_TEST Inhibition of Bacterial Growth, detection method Resazurin, Fluorescence (ex560/em590), MEDIA CAMHB, plate type 384well, CORNING #3640, time 18 hr
Acinetobacter baumannii = experiment: Antibacterial activity against Acinetobacter baumannii ATCC 19606 (CO-ADD:GN_034); MIC in CAMBH media using NBS plates, by Resazurin F(560/590); assay type: functional; details: Concentration 20 uM, ASSAY_TEST Inhibition of Bacterial Growth, detection method Resazurin, Fluorescence (ex560/em590), MEDIA CAMHB, plate type 384well, CORNING #3640, time 18 hr
Escherichia coli = experiment: Antibacterial activity against Escherichia coli ATCC 25922 (CO-ADD:GN_001); MIC in CAMBH media using NBS plates, by Resazurin F(560/590); assay type: functional; details: Concentration 20 uM, ASSAY_TEST Inhibition of Bacterial Growth, detection method Resazurin, Fluorescence (ex560/em590), MEDIA CAMHB, plate type 384well, CORNING #3640, time 18 hr
Klebsiella pneumoniae = details: Concentration 20 uM; ASSAY_TEST Inhibition of Bacterial Growth; detection method Absorption (OD600); MEDIA CAMHB; plate type 384well; NBS; CORNING #3640; time 18 hr
Candida albicans = details: 20 µM
Cryptococcus neoformans = details: Concentration 20 uM; ASSAY_TEST Inhibition of Fungal Growth; detection method Resazurin; Absorption (OD600-OD570); plate type 384well; NBS; CORNING #3640

Structure (SMILES) | Inhibition (Staphylococcus aureus) | Inhibition (Acinetobacter baumannii) | Inhibition (Escherichia coli) | Inhibition (Klebsiella pneumoniae) | Inhibition (Candida albicans) | Inhibition (Cryptococcus neoformans)
CCn1c2ccccc2nc2cc3c(cc21)c(Cl)c(=O)c1ccccc13 | 25.73% | 12.51% | 3.84% | 12.19% | -1.37% | -5.64%
Cc1cc(O)c2cc(C(=O)c3ccccc3)ccc2n1 | 13.49% | 5.7% | 2.87% | 7.32% | 2.58% | -7.43%
Cn1c(=O)c2c(nc(Oc3ccccc3)n2C)n(C)c1=O | 7.55% | 11.19% | -2.76% | 19.27% | 7.25% | -3.63%
O=C(C(=O)c1cccnc1)c1cccnc1 | 7.87% | -9.17% | 12.61% | 6.86% | -0.57% | -3.14%
O=C(O)c1cc(N2C(=O)C=CC2=O)cc(N2C(=O)C=CC2=O)c1 | -1.11% | -6.34% | 5.17% | 6.14% | 5.6% | -4%
C[C@H](CCC(=O)O)[C@H]1CC[C@@]2(C)[C@@H]3C(=O)C[C@H]4C(C)(C)[C@@H](O)CC[C@]4(C)[C@H]3C(=O)C[C@]12C | 2.14% | -2.92% | -3.17% | 11.41% | -2.24% | -2.42%
Cc1ccc(/N=N\c2c(O)ccc3[nH]nnc23)cc1 | -9.42% | -9.08% | 4.02% | 11.98% | 13.2% | -12.82%
Cc1cn(C2CC(O)C(CO)O2)c(=O)n(Cc2ccccc2)c1=O (stereo unspecified) | 4.94% | 6.87% | 7.7% | 11.99% | 1.89% | -13.31%
COC(=O)c1cc(C)nc2c(C)cc3[nH]c4ccccc4c3c12 | -3.37% | -0.23% | -15.24% | 17.6% | 8.78% | 0.02%
COc1ccc(CN2CCOC2=O)cc1OC | 2.93% | -8.7% | 2.98% | 20.13% | -0.97% | -5.16%
CC1=C(c2ccccc2)C=NNCC1=O | 7.06% | -11.86% | 19.62% | 15.54% | 3.87% | -8.22%
CC(=O)NCC1(O)CCCC(C)C1 (stereo unspecified) | 7.69% | -13.88% | 5.11% | 9.82% | 1.28% | -5.78%
Cc1nc(NCc2ccccc2)c2cc[nH]c2n1 [ROLODINE] | -1.89% | -12.81% | 4.8% | 9.06% | 2.35% | -8.43%
CCOC(=O)c1c(C)c(C(=O)OCC)n(C)c1C | 8.23% | 6.43% | -8.3% | 6.99% | 4.68% | 10.56%
COc1cc(C(=O)C(=O)c2ccc(O)c(OC)c2)ccc1O | -3.81% | -13.36% | 16.47% | 8.6% | 1.86% | -17.88%
O=C(NC(=S)Nc1ccccn1)c1ccccc1 | -7.14% | -16.09% | 5.5% | 8.04% | 10.1% | -15.94%
C=CCNC(=S)NCC=C | 10.5% | -8.96% | 3.32% | 27.24% | 1.09% | 2.25%
Nc1ccc(-c2nc3nc(N)nc(N)c3nc2-c2ccc(N)cc2)cc1 | 11.99% | -8.41% | -0.05% | 5.53% | 0.39% | -7.52%
CCOC(=O)Nc1ccc2nc(Sc3ccc(Cl)cc3)sc2c1 | 12.84% | 1.81% | -1.5% | 17.17% | 10.2% | -3.93%
Cn1c(=O)c2c(nc(Cc3ccc(N)cc3)n2C)n(C)c1=O | 12.3% | 8.51% | 1.69% | 16.58% | -1.67% | -5.25%
O=C(O)c1ccc(O)c(O)c1 [PROTOCATECHUIC ACID] | 11.87% | -8.73% | 11.18% | 17.43% | -0.18% | -4.26%
Cn1cnc2ncnn2c1=S | 0.31% | -8.2% | -1.17% | -0.39% | 2.7% | -8.45%
O=[N+]([O-])c1cc(-c2cccnc2)[nH]n1 | -4.13% | -4.27% | 2.34% | 30.86% | 1.12% | -1.42%

Structure (SMILES) | Inhibition (Staphylococcus aureus) | Inhibition (Acinetobacter baumannii) | Inhibition (Escherichia coli) | Inhibition (Klebsiella pneumoniae) | Inhibition (Candida albicans) | Inhibition (Cryptococcus neoformans)
CCOC(=O)c1cc[nH]c1CC(=O)NC | 7.18% | 12.41% | -1.94% | 10.9% | 1.71% | -10.3%
CC(=O)Nc1ccc(S(=O)(=O)N/N=c2/sc3ccccc3n2C)cc1N | 12.5% | 3.99% | 3.58% | 3.38% | -0.64% | -8.3%
c1ccc(-c2nc(-c3ccccn3)nc(-c3ccccn3)n2)nc1 | 2.88% | 10.22% | -0.02% | 10.56% | 2.65% | -6.65%
c1ccc(-c2nnc3oc(-c4cccs4)nn23)cc1 | -2.52% | -16.04% | 4.88% | 16.29% | 19.4% | 28.69%
C=C(C)c1nc(Oc2ccccc2)nc(Oc2ccccc2)n1 | 19.07% | 6.26% | 6.34% | 11.06% | 0.6% | -9.97%
O=C1c2ccccc2C(=O)N1c1nc[nH]n1 | 4.45% | -18.59% | 12.38% | 0.02% | -0.21% | -4.67%
Nc1ncnc2c1ncn2C=C=CCO | 13.44% | 8.12% | -2.59% | 6.59% | 1.58% | -2.86%
CC(=O)OC1C=CCC2C(=O)c3cccc(O)c3C(O)C12 (stereo unspecified) | -1.42% | -10.27% | 6.95% | 7.69% | 6.66% | -16.38%
Cc1cc(NC(=O)c2ccccc2)c(Cl)cc1N | 13.14% | 13.32% | 3.07% | 14.81% | 3.76% | -3.43%
Cc1nc2ccccc2c(N)c1-c1cc(C)c2c(C)nc3ccccc3c2n1 | -4.42% | 8.74% | -14.9% | 5.08% | 2.89% | 18.77%
Cc1ccc(-c2nc(-c3nccc4ccccc34)oc2-c2ccccc2)cc1 | 17.39% | 5.86% | 4.4% | 6.85% | 18.7% | -2.8%
Oc1cc(-c2nn[nH]n2)nc(O)n1 | 15.18% | -5.46% | 13.37% | 14.33% | 1.84% | 0.69%
CC(C)n1cnc2c(S)ncnc21 | 14.01% | -16.92% | 12.98% | 11.21% | 2.47% | -6.64%
Nc1nc(SCc2ccccc2)sc1C(=O)N1CCCCC1 | 18.6% | 4.73% | 3.88% | 21.18% | 8.19% | -7.01%
O=C(O)c1nc2nc(Cl)c(Cl)nc2[nH]1 | -9.71% | 8.37% | 0.88% | 10.97% | 3.92% | -11.32%
Nc1ccc(/N=N/c2ccccc2)c2ccccc12 | 1.47% | -18.91% | 11.66% | 8.12% | 1.76% | -16.64%
O=[N+]([O-])c1ccc(/C=C\c2ccncc2)cc1 | -4.43% | 17.7% | -9.25% | 16.94% | 3.43% | -1.17%
OC1COC(OCc2ccccc2)C(O)C1O (stereo unspecified) | 21% | -10.71% | 8.16% | 4.56% | 0.34% | -6.82%
Nc1cc(O)nc2ncnn12 | 9.25% | -2.47% | 7.96% | 6.69% | -0.84% | -4.53%
C=CCc1ccccc1OCC(=O)O | 3.16% | -9.95% | 10.02% | 15.59% | 5.01% | 1.51%
O=C(NN1CCCCC1)NN1CCCCC1 | 9.98% | 7.95% | 2.92% | -4.05% | 1.96% | -2.31%
Cn1ncc2c(Nc3ccc(O)cc3)nc(Cl)nc21 | 6.63% | 8.39% | 3.23% | 11.85% | 5.74% | -12.05%
CCCOc1ccc(-c2nc(-c3ccc([N+](=O)[O-])cc3)cs2)cc1 | 9.47% | 16.16% | 3.67% | 10.79% | 5.94% | -3.16%
